Screening data deposited in PubChem BioAssay by National Center for Advancing Translational Sciences (NCATS).
A selection: hits, their analogues and other compounds. The true share with any hit is near 9.3%.
HCV inh: qHTS Assay for Inhibitors of Hepatitis C Virus (HCV) | AID 651820, 2012 | Potency, µM (series often up to 41.8 µM), without a hit: at the highest dose activity change, negative = inhibition, actives largely listed as inhibitors | Huh7.5.1 HCVcc-Cre infection, luciferase reporter, 44 h | hit rate 3.4% among 340,000; further: potency means the concentration at half of the fitted maximal effect
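1,000 cells/well; 4 h culture; + compound; + HCVcc-Cre (~0.5 moi); 44 h; luciferase substrate, RT 15 min; read 15 sec.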
FMDV antiviral: High Throughput Screening for Foot and Mouth Disease Virus Antivirals. FMDV antiviral cell-based qHTS. Potency, µM (doses to about 57.9 µM), without a hit: at the highest dose activity change, negative = inhibition, actives largely listed as inhibitors. hit rate 1.2% among 410,000. AID 1159524, 2015; calls by dose curve; tested in HEK293T cells; further: read-out not given here; potency means the concentration at half of the fitted maximal effect; nearly all actives have a fitted effect of over 45% in size
VACV mCherry inh: qHTS for Stage-Specific Inhibitors of Vaccinia Orthopoxvirus: mCherry Reporter Primary qHTS; Vaccinia virus mCherry reporter infection, fluorescence; hit rate 0.63% among 310,000; AID 720579, 2013; Potency, µM (highest dose often 36.5 µM), for inactives: at the top dose activity change, negative = inhibition, hits mostly inhibitors; calls by dose curve; tested in A549 cells; further: potency means the concentration at half of the fitted maximal effect; nearly all actives have a fitted effect of over 35% in size
Sm TGR block: qHTS Assay for the Inhibitors of Schistosoma Mansoni Peroxiredoxins; Schistosoma mansoni thioredoxin glutathione reductase (TGR), Q962Y6; purified TGR, DTNB reduction, TNB absorbance 405 nm; Potency, µM (series often up to 114 µM), for the others: at the highest dose activity change, negative = inhibition, usual class: inhibitors; hit rate 3% among 360,000; further: potency means the concentration at half of the fitted maximal effect; nearly all actives have a fitted effect of over 60% in size
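TGR 20 nM + NADPH 100 uM (dispensed conc.), cpd preinc 15 min RT; start with NADPH (500 uM addition) then DTNB (15 mM addition). Kinetic TNB absorbance, 405 nm filter. Four-parameter Hill fit across titration.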
HCMV inh: qHTS Assay for inhibitors of the human cytomegalovirus (HCMV) | HFF cells, HCMV-luciferase reporter, 72 h; stronger effect = lower value | activity change, negative = inhibition, % at 57.5 µM | hit rate 4.5% among 410,000 | AID 1259415, 2018; in the data active means activity change below about -60%; inconclusive means no clear call, values can overlap the other calls; inactive means above about -39%
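Screen run at 2 compound doses on HFFs infected with reporter HCMV, MOI 1 PFU/cell. Luciferase activity from cell lysates at 72 h post infection gave inhibition relative to buffer-only and Salinomycin wells.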
Vaccinia Venus: qHTS for Stage-Specific Inhibitors of Vaccinia Orthopoxvirus: Venus Reporter Primary qHTS. Vaccinia virus Venus reporter expression, fluorescence. Potency, µM (titrated, usually from 36.5 µM), for inactives: at the highest dose activity change, negative = inhibition, most hits filed as inhibitors. hit rate 0.46% among 330,000. AID 720580, 2013; calls by dose curve; tested in A549 cells; further: potency means the concentration at half of the fitted maximal effect; nearly all actives have a fitted effect of over 30% in size
An asterisk follows results filed as active; i = inactive; ? = inconclusive; nt = no result given; + = active, no number; ! = not confirmed by another sample; [ ] = another dose, or the depositor's remark. Unless noted, the call rests on the fitted dose curve; in most records, active means well fitted curve in the direction sought with a large enough effect; inconclusive means small, poorly fitted or top-dose-only effect, or another doubt; inactive means no such curve, though single readings can be large; an effect the other way counts as inactive or inconclusive. On the % scale 0 is the no-effect control and ±100 the full control effect.

SMILES	HCV inh	FMDV antiviral	VACV mCherry inh	Sm TGR block	HCMV inh	Vaccinia Venus
CC[C@H](C)Cc1cn([C@@H](CCCCNC(=O)OC(C)(C)C)C(=O)NCCCCCCCCCCC(=O)N2CCN(C(=O)OC(C)(C)C)CC2)nn1	?	14µM*	-14%	-2%	21	?
CCNC(=S)N(CCc1c(C)[nH]c2ccc(Cl)cc12)Cc1ccco1	10µM*	?	?	1%	?	-16%
COc1cc(C)nc(OCCNC(=O)COc2ccc(Cl)cc2Cl)n1	?	-14%	nt	-31%	-60*	-14%
CCCC(O)c1nc2ccccc2n1CCCOc1ccc(Cl)cc1 (stereo not drawn)	nt	20µM*	-7%	2%	-76*	-20%
CCCOc1ccccc1NC(=O)c1ccc(N)cc1	7.1µM*	8%	nt	8%	-34	nt
Nc1cc2c(cc1Cl)-c1ccccc1C2=NO	5µM*	41%	?	nt	?	?
Cc1cccc(N2C(=O)CC(Sc3nc(C)cc(C)n3)C2=O)c1 (stereo not drawn)	19%	-3%	-15%	0%	-37	-2%
CCOC(=O)c1ccc(Nc2ncnc3c2cnn3C)cc1	-30%	nt	-10%	3%	-40	-4%
C=CCOC(=O)C1=C(C)Nc2nnnn2C1c1ccc(OC)cc1OC (stereo not drawn)	3%	2%	-23%	-6%	46	-20%
CC1(C)Cc2c(C#N)c(N3CCN(C(=O)c4ccco4)CC3)nc(-c3ccco3)c2CS1	8.9µM*	-26%	nt	2.8µM*	18	nt
CCN1CCc2c(OCC(=O)N3CCC(C)CC3)cccc2C1=O	4%	7%	-9%	3%	-2	-10%
COc1cc(C(=O)Nc2ccc(Cl)c(C(F)(F)F)c2)cc(OC)c1OC	14µM*	?	?	-2%	-7	?
CCCOc1ccc(C2C(C(=O)c3ccco3)=C(O)C(=O)N2CCN2CCOCC2)cc1OC (stereo not drawn)	nt	nt	nt	40µM*	nt	nt
O=C(/C=C/c1ccco1)NC(=S)Nc1cccc(-c2nc3ccccc3s2)c1	10µM*	-6%	-23%	nt	57	?
Cc1oc(-c2cccc(Br)c2)nc1CN1CCC(C(=O)NCc2ccccc2)CC1	nt	-6%	-22%	16%	0	-15%
Nc1nn2c(-c3ccccc3)cc(=O)[nH]c2c1N=Nc1ccc(O)cc1	-14%	-5%	-20%	nt	-31	-8%
Cc1occc1C(=O)N1CCCC(Nc2ccc(F)cc2)C1 (stereo not drawn)	6%	-24%	nt	-12%	23	nt
CCOC(=O)c1cn2nc(Oc3cccc(F)c3)ccc2n1	8%	20%	i	-5%	?	6%
O=C(Nc1cccc(S(=O)(=O)C(F)F)c1)c1ccc(S(=O)(=O)N2CCOCC2)cc1	-13%	?	5%	-1%	7	-14%
COc1ccc(-c2c(C)nn3c(-c4ccccc4)cc(-c4ccccc4)nc23)cc1	nt	-18%	-3%	-4%	-8	-6%
Cc1ccc(CN(C)C(=O)c2cc(COc3ccc(F)cc3Cl)on2)o1	-8%	38%	i	25µM*	-7	-3%
C[C@H](CO)N1C[C@H](C)[C@H](CN(C)Cc2ccc(-c3ccccc3)cc2)Oc2ccc(NS(=O)(=O)c3ccccc3)cc2CC1=O	?	?	?	nt	nt	10µM*
COc1ccccc1C(=O)NC(=O)COC(=O)C1CCC1	9%	0%	i	2%	-7	-9%
Cc1ccc(S(=O)(=O)N2CCN(c3ccc(S(=O)(=O)N4CCOCC4)cn3)CC2)cc1	-2%	-19%	nt	9%	8	-26%
O=C(Cn1c(=O)nc(-c2ccccc2)c2cc(Cl)ccc21)N1CCN(c2ccc(F)cc2)CC1	nt	6%	i	0%	?	-17%
SMILES	HCV inh	FMDV antiviral	VACV mCherry inh	Sm TGR block	HCMV inh	Vaccinia Venus
COc1ccc(C(=O)NCCSc2c(C)[nH]c3ccccc23)cc1	nt	-29%	-12%	4%	-96*	-12%
NCCNc1ccc(C(=O)N2c3ccccc3Sc3ccccc32)cc1[N+](=O)[O-]	11µM*	?	-5%	5%	30	-23%
COc1cc(/C=N\NC(=O)CN2CCOCC2)ccc1OCC(=O)Nc1ccc(C)c(C)c1	-18%	2%	-28%	89µM*	-2	-23%
CCCc1cc(-c2[nH]ncc2-c2ccc(C(=O)OCC)o2)c(O)cc1O	?	nt	?	?	-62*	?
Cc1noc(C)c1S(=O)(=O)N(CC(=O)NCc1ccccc1Cl)c1ccc(C(C)C)cc1	nt	-23%	-10%	0%	-62*	?
COc1ccc(CNC(=O)c2ccc(NC(=O)C3=CSCCO3)cc2)cc1	6%	64%	nt	-12%	-12	nt
O=S(=O)(c1ccc(Oc2ncnc3scc(-c4ccccc4)c23)cc1)N1CCOCC1	10µM*	-15%	i	4%	-16	-8%
O=C(Nc1nc(-c2ccccn2)cs1)c1ccc(Cl)s1	?	-8%	3.2µM*	-15%	-96*	?
CC1CCCN(Cc2cccc(Oc3ccccc3)c2)C1 (stereo not drawn)	-18%	nt	i	6%	-98*	-19%
COc1cccc(CNC(=O)C(NS(=O)(=O)c2ccc3c(c2)CCN3C(C)=O)C(C)C)c1 (stereo not drawn)	0%	9%	-9%	0%	+!	-18%
Cc1ccc(S(=O)(=O)N2CCOCC2)cc1C(=O)Nc1ccc(N2CCCCCC2)cc1	5µM*	-13%	?	1%	-64*	-27%
Oc1ccc2ccccc2c1/C=N/Nc1ccccc1	-15%	20%	-5%	50µM*	-18	-5%
Cc1ccc(OCCC(=O)Nc2ccc(F)c(Cl)c2)cc1	-6%	8%	-12%	8%	-26	-2%
O=C(C[C@H]1C/C=C\CC[C@@H](Cc2ccc(F)cc2)C(=O)O[C@@H](c2ccccc2)CNC1=O)N[C@H](CO)Cc1ccccc1	8%	-7%	i	nt	19	-29%
CC1(C(=O)NS(=O)(=O)c2ccc(Cl)s2)CCN1C(=O)Cc1ccccc1Cl (stereo not drawn)	nt	-3%	41%	nt	-18	5%
O=C1CSC(c2cn(-c3ccccc3)nc2-c2cc3ccccc3oc2=O)N1Cc1ccccc1 (stereo not drawn)	13µM*	-18%	-6%[1.46 µM]	-8%	-25	?
COc1ccccc1C(=O)Nc1ccc(NC(=O)c2cccs2)cc1	nt	-25%	?	-1%	-25	?
O=C(COc1ccccc1Cl)Nc1ccc2[nH]c(=O)[nH]c2c1	-22%	-12%	-23%	-2%	-21	-17%
Cc1ccc(C(=O)NCCn2cc(SCC(=O)N3CCOCC3)c3ccccc32)cc1	-20%	-17%	-3%	0%	-63*	-28%
NC(=O)C1CCN(C(=S)c2ccc(-c3ccc(Br)cc3)o2)CC1	-12%	73%	-26%	-29%	61	-12%
O=c1c(-c2ccc(Cl)cc2)nc2cnc(N3CCNCC3)nc2n1-c1ccccc1	nt	-21%	nt	nt	nt	nt
